An excerpt weighted towards active compounds, which were near 3.4% of everything screened.
TEAD-YAP block – TEAD-YAP interaction inhibition; HEK-TIYL cells, TEAD-Gal4/YAP UAS-luciferase luminescence; inhibition, % at 9.12 µM; actives 1.4% (n = 640,000); AID 1259422; in the data active = inhibition above about 32%
FBW7 act – human FBW7 E3 ligase activation, primary screen. Q969H0. AlphaScreen FBW7–phospho-cyclin E peptide binding, activator screen. normalized activity (activation), % at 26.1 µM. actives 0.13% (n = 650,000). AID 1259310; in the data active = normalized activity above about 1.9%;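 also: purified mutant Fbw7 with reduced substrate affinity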
Target sequence (Q969H0 whole entry, looked up): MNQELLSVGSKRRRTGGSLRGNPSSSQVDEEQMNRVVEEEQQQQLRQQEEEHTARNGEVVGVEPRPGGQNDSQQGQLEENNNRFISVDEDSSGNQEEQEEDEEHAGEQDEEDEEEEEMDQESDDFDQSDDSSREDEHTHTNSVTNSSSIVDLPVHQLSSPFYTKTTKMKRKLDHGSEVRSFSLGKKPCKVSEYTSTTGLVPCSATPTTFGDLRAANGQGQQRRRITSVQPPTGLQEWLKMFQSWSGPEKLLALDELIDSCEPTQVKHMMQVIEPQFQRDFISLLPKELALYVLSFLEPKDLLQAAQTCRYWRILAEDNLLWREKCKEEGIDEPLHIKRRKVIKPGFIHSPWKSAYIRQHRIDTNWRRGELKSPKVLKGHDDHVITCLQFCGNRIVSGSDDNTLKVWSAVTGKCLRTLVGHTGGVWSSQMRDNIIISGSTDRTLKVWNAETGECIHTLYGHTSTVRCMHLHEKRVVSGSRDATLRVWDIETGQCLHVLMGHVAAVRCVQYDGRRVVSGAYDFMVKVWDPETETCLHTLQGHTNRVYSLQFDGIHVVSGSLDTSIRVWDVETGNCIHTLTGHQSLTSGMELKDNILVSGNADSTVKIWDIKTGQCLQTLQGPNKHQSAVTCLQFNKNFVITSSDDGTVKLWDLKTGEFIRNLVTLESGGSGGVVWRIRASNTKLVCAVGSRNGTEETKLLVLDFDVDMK
GPR151 ag – activators of human GPR151; actives 1% (n = 650,000); PathHunter beta-arrestin GPR151 cells, luminescence; AID 1508602; activation, % at 11.2 µM; Q8TDV0; in the data active = activation above about 4.9%
MITF inh – blocks human microphthalmia-associated transcription factor | actives 0.91% (n = 650,000) | inhibition, % at 2.6 µM | AlphaScreen MITF homodimerization, bead proximity signal | O75030; in the data active = inhibition above about 50%
GPR151 conf act – human GPR151 activation, confirmation screen. activation, % at 11.2 µM. shares compounds with GPR151 ag. 6,700 tested, under 10 active. GPR151 PathHunter beta-arrestin cells, luminescence, 90 min; % of EA-reagent control over plate median. AID 1508609;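 active = mean percent activation across replicates above the confirmation screen cutoff of 4.91%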
GPR119 ag – activates human GPR119 in a GPR151 counter-screen. shares compounds with GPR151 ag. GPR119 PathHunter beta-arrestin cells, luminescence, 90 min; 0 = compound-well median, 100 = enzyme-acceptor control. activation, % at 11.2 µM. actives 0.3% (n = 6,700);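 active = mean percent activation in the counterscreen above 29.09%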;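 also: counterscreen on off-target GPR119 to flag nonselective hits from the GPR151 activator screen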
Large screens that a line does not name were inactive (follow-up assays come after a bar, where shown).

COc1ccc(CCNc2nc(Nc3ccccc3)nc3nc[nH]c23)cc1	none
COc1cc(CNc2ccc3ncc(-c4cccc(O)c4)n3n2)cc(OC)c1OC	none
Fc1ccc(/C=N/Nc2nc3ccccc3s2)cc1	GPR151 ag 7.0 | GPR151 conf act inactive | GPR119 ag inactive
c1ccc(-n2nnnc2NCC2COc3ccccc3O2)cc1 (centres undefined)	GPR151 ag 5.1 | GPR151 conf act inactive | GPR119 ag inactive
CCOC(=O)C1C(=O)CC(C)(O)C(C(=O)OCC)C1c1ccc2c(c1)OCO2 (centres undefined)	GPR151 ag 5.1 | GPR151 conf act inactive | GPR119 ag inactive
COc1ccc(OCC(O)Cn2c(-n3nc(C)cc3C)nc3c2c(=O)[nH]c(=O)n3C)cc1 (centres undefined)	none
Nc1ncnc(Nc2ccc(S(=O)(=O)Nc3ncccn3)cc2)c1[N+](=O)[O-]	GPR151 ag 4.9 | GPR151 conf act inactive | GPR119 ag inactive
OCCCNc1cc(-c2cccc(C(F)(F)F)c2)nc(-c2cccnc2)n1	none
COc1ccccc1CNC(=O)CCc1c(C)nc2c(c(C)nn2C(C)(C)C)c1C	none
CCCOc1ccccc1CNC(C)(C)C	GPR151 ag 9.3 | GPR151 conf act inactive | GPR119 ag inactive
Clc1ccc(CN2CCc3nc(-c4ccccn4)nc(N4CCOCC4)c3C2)s1	GPR151 ag 5.1 | GPR151 conf act inactive | GPR119 ag inactive
CC(=O)C(Cc1ccccc1)NC(=O)CN1C(=O)c2ccccc2C1=O (centres undefined)	none
COc1ccc(S(=O)(=O)Nc2cccc(C(=O)O)c2)cc1C(=O)NC1CCCCC1	none
COc1cc(/C(C)=N/NC(=O)c2cc(-c3cccc4ccccc34)n[nH]2)ccc1O	none
O=C(NCc1nnc(SCC(=O)N2N=C(c3cccs3)CC2c2ccc(F)cc2)n1CCc1ccccc1)c1cccc(F)c1 (centres undefined)	none
C=CCOc1c(/C=C2/SC(=S)N(CCC(=O)O)C2=O)cccc1OC	none
Fc1ccc(-c2nc(-c3ccccc3)no2)cc1	none
N#CC1=C(N)Oc2cc(O)ccc2C1C1CC=CCC1 (centres undefined)	GPR151 ag 5.4 | GPR151 conf act inactive | GPR119 ag inactive
CCOc1ccccc1/C=N\NC(=O)c1cccnc1	none
Cc1ccnc(NC(=O)NC2CC(=O)N(c3ccccc3)C2)c1 (centres undefined)	GPR151 ag 6.1 | GPR151 conf act inactive | GPR119 ag inactive
CCNC(=O)c1sc2cc(C)ccc2c1Cl	GPR151 ag 6.4 | GPR151 conf act inactive | GPR119 ag inactive
Fc1cccc(-c2cc3nc4c(c(N5CCOCC5)n3n2)CCC4)c1	GPR151 ag 6.7 | GPR151 conf act inactive | GPR119 ag inactive
CC1CCCCN1C(=O)CCc1nc(-c2ccc(Cl)cc2)no1 (centres undefined)	GPR151 ag 6.7 | GPR151 conf act inactive | GPR119 ag inactive
O=C(NC1CCCCC1)c1cccc(N2CCCC2=O)c1	none
Cc1cccc(-c2nc(C)cc(NCCc3ccccn3)n2)c1	GPR151 ag 5.8 | GPR151 conf act inactive | GPR119 ag inactive
Cc1nc(NC(=O)Cc2cccc3ccccc23)ccc1Br	none
COCC(=O)NC(CC(C)C)c1nnc2n1CCN(Cc1cc(F)cc(F)c1)CC2 (centres undefined)	none
CNC(=O)/C(=C/c1ccco1)NC(=O)c1ccc(C)cc1	none
CCC(=O)N1c2ccccc2-c2nnc(SC)nc2OC1c1ccc(OC)cc1 (centres undefined)	GPR151 ag 5.6 | GPR151 conf act inactive | GPR119 ag inactive
COc1ccc(NC(=O)N2CCN(C/C=C/c3ccccc3)CC2)cc1OC	GPR151 ag 14 | GPR151 conf act inactive | GPR119 ag inactive
COc1cc(NC(=O)CSc2nnnn2C)cc(OC)c1	GPR151 ag 5.1 | GPR151 conf act inactive | GPR119 ag inactive
CCOC(=O)c1c(NC(=O)/C=C/C(=O)O)sc2c1CCCCC2	none
